The list is not random: actives were taken first. Their share in the collection is about 6.9%.
Vif-A3F inh – qHTS for Inhibitors of Vif-A3F Interactions: qHTS; Potency, µM (series often up to 46.1 µM), inactives show at the highest dose activity, negative = active; 0.2% of 390,000 active; HeLa A3F-eYFP + Vif (tagged APOBEC3F with the HIV-1 protein that degrades it), YFP fluorescence increase; AID 602313, 2012; further: potency means the concentration at half of the fitted maximal effect; % of control where 0% means no effect; nearly all actives have a fitted effect of over 65% in size
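HeLa cells stably expressing Vif plus C-terminally eYFP-tagged A3F were seeded, incubated overnight at 37 deg C, dosed with compound, incubated overnight again at 37 deg C. Yellow fluorescence (Ex 488/Em 500-530) reported blocked Vif-mediated A3F-eYFP degradation.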
MCF10A rereplic – A quantitative high throughput screen for small molecules that induce DNA re-replication in MCF 10a normal breast cells; MCF 10A DNA re-replication, Hoechst nuclear intensity, 48 h; Potency, µM (highest dose often 46.1 µM), for inactives: top-dose activity, positive = re-replication, usual class: activators; 2.9% of 350,000 active; AID 624296, 2012; further: potency means the concentration at half of the fitted maximal effect; % of control where 0% means no effect; nearly all actives have a fitted effect of over 50% in size
IL-1B inflam inh – qHTS for Inhibitors of Inflammasome Signaling: IL-1-beta AlphaLISA Primary Screen; THP-1 LPS/ATP IL-1B secretion, AlphaLISA, 16 h; stronger effect = lower value; activity change, % at 57.5 µM; 4.7% of 360,000 active; AID 743279, 2014; in the data active means activity change below about -50%; inconclusive means mostly about -30% to -49%; further: on the % scale 0 is the no-effect control and ±100 the full control effect
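Secreted IL-1B measured by AlphaLISA bead assay after 16 h compound exposure of THP-1 cells; compounds (final up to 57.5 uM) added 1 h before LPS (250 ng/mL) and ATP (1.25 mM) stimulation; lower signal means less secretion.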
Vif-A3G inh – qHTS for Inhibitors of Vif-A3G Interactions: qHTS | Potency, µM (titrated, usually from 46.1 µM), for the others: at the top dose activity, negative = active, most hits filed as inhibitors | AID 602310, 2012 | DNA dC->dU-editing enzyme APOBEC-3G (Homo sapiens), Q9HC16 | 0.076% of 410,000 active | HeLa A3G-eYFP + Vif (tagged APOBEC3G with the HIV-1 protein that degrades it), YFP fluorescence, overnight; further: potency means the concentration at half of the fitted maximal effect; on the % scale 0 is the no-effect control and ±100 the full control effect; nearly all actives have a fitted effect of over 60% in size
Target sequence (Q9HC16 whole entry, looked up): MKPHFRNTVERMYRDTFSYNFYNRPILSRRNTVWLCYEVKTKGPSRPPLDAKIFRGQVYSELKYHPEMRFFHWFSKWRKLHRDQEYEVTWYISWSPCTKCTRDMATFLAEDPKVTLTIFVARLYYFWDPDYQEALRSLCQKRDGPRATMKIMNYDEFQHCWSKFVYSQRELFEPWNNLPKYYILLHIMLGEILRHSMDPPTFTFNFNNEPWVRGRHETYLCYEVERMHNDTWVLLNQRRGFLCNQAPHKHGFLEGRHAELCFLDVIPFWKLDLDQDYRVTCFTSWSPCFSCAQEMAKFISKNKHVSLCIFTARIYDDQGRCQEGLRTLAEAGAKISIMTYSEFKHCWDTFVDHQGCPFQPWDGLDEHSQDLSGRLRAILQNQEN
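HeLa cells stably expressing Vif and C-terminally eYFP-tagged A3G, seeded overnight at 37 deg C, then exposed to compound by pintool overnight at 37 deg C. Rise in yellow fluorescence (Ex 488/Em 500-530, Acumen) marks blocked Vif-driven A3G degradation.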
SW480 rereplic – A quantitative high throughput screen for small molecules that induce DNA re-replication in SW480 colon adenocarcinoma cells. SW480 DNA re-replication, Hoechst DNA content imaging, 48 h. Potency, µM (titrated, usually from 46.1 µM), for the others: at the highest dose re-replication activation, hits mostly activators. 1.8% of 340,000 active. AID 624297, 2012; further: potency means the concentration at half of the fitted maximal effect; % of control where 0% means no effect; nearly all actives have a fitted effect of over 55% in size
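Cells (250 per well) received 23 nL compound or DMSO by pin tool and were kept 48 hr at 37 C, 5% CO2. Nuclei were then stained with Hoechst for 40 min and scanned for DNA content.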
Giardia kill – Small Molecules that selectively kill Giardia lamblia: qHTS; 0.15% of 340,000 active; activity change, % at 7.66 µM, hits read low; AID 540267, 2011; Giardia lamblia trophozoite viability; in the data active means activity change below about -80%; inconclusive means between about -30% and that limit;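 further: parasites exposed to compound for two days anaerobically before the ATP read; on the % scale 0 is the no-effect control and ±100 the full control effect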
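Trophozoite viability was measured as ATP-dependent luminescence, read 15-30 min after reagent addition. Before that, parasites at 100 cells/well were exposed to compounds for 48 h, anaerobically, at 37 deg C.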
Starred values were filed as active, the others as inactive; ? = inconclusive; / = no result given. Unless noted, the call rests on the fitted dose curve; in most records, active means well fitted curve in the direction sought with a large enough effect; inconclusive means small, poorly fitted or top-dose-only effect, or another doubt; inactive means no such curve, though single readings can be large; an effect the other way counts as inactive or inconclusive.

SMILES	Vif-A3F inh	MCF10A rereplic	IL-1B inflam inh	Vif-A3G inh	SW480 rereplic	Giardia kill
CC(=O)Nc1ccc(/C=C2\CCc3ccccc3C2=O)cc1	?	-13.4%	-96.1*	-11.2%	-2.2%	-11.0
CNc1cccc2c1C(=O)c1ccccc1C2=O	-19.5%	-0.7%	-52.4*	1.7%	-1.1%	-11.7
OCC1(Cc2cccc(C(F)(F)F)c2)CCN(Cc2cc(F)cc(F)c2)CC1	-32.6%	23.1µM*	-77.5*	-0.6%	?	14.6
CN(C)CCCN(Cc1ccccc1)C(=S)Nc1cccc(C(F)(F)F)c1	8.4%	0.8%	16.5	4.7%	/	-18.5
COC(=O)Cc1c(CSc2ccccc2)oc2ccc(O)c(CN(C)C)c12	-6.1%	?	-24.9	-2.7%	-1.9%	-11.0
O=[N+]([O-])c1ccc(C(O)CN=Cc2ccc(O)cc2O)cc1 (centres undefined)	1.6%	16.4µM*	0.0	-1.4%	9.8%	-9.3
CCOc1ccc(NC(=O)/C(C#N)=C/c2ccc(N3CCCC3)c(C)c2)cc1	2.51µM*	?	-0.9	3.98µM*	26.7%	6.5
COc1ccccc1-c1cc(NC=O)c2ncc(-c3cccc(C(F)(F)F)c3)n2c1	/	/	-7.2	?	/	/
COc1cc(CCNC2=CC(=O)c3ncccc3C2=O)ccc1O	-28.0%	?	-70.7*	-8.3%	14.6µM*	20.1
CSc1ccc(C(=O)C2CCCN(C(=O)c3cccnc3SC)C2)cc1 (centres undefined)	5.4%	0.1%	52.6	0.0%	?	-1.7
O=C(/C(=N/N=C/c1ccc(O)c(O)c1O)c1ccccc1)c1ccccc1	?	?	-5.5	?	?	-2.4
COc1cc(-c2cc(NC(C)=O)c3ncc(-c4cc(OC)c(OC)c(OC)c4)n3c2)cc(OC)c1OC	/	/	-1.3	?	/	/
COc1cc(C(CC(=O)Nc2ccc(Br)cn2)N2Cc3ccccc3C2=O)cc(OC)c1OC (centres undefined)	-3.6%	/	/	-7.5%	/	/
Cc1ccc(CSc2ncnc3onc(C)c23)cc1	4.1%	-0.7%	10.9	-4.4%	-16.2%	-5.8
NC(=O)[C@H]1O[C@@H](O)[C@H](O)[C@@H](O)[C@@H]1O	/	-0.1%	/	/	-1.8%	/
Cc1ccc(C)c(NC(=O)C(=O)NCCc2csc(-c3cccc(F)c3)n2)c1	3.2%	/	/	2.7%	/	/
Cn1cccc1-c1cc(C(=O)N/N=C/c2ccc(F)cc2)[nH]n1	-5.0%	5.6%	?	-3.2%	-3.7%	32.2
O=C(NCc1nc(-c2ccc(C(F)(F)F)cc2)no1)Nc1ccc(OC(F)(F)F)cc1	15.0%	?	-90.1*	-13.7%	?	-1.5
CC(C)(C)c1cc(C(=O)NC2CC2)n(Cc2ccc(F)cc2)n1	16.2%	17.9%	-3.9	-1.8%	?	-11.1
CCc1cccc(CC)c1NC(=S)NCCc1c(C)[nH]c2ccc(C)cc12	-3.4%	?	?	-8.6%	14.6µM*	34.1
O=C(NCCO)C(=O)Nc1c2c(nn1-c1ccc(F)cc1)CSC2	2.2%	/	/	-1.8%	/	/
CNC(=S)N1CCN(c2nc(-c3ccc(Cl)cc3)cs2)CC1	-26.6%	3.9%	-56.5*	1.4%	-4.4%	8.6
CC(=O)N1CCN(CCS(=O)(=O)c2ccc(Br)cc2)CC1	-10.8%	13.2%	-53.2*	-1.6%	-2.6%	-10.1
O=C(CCn1c(=O)c2sccc2n(Cc2ccccc2F)c1=O)NCc1ccc2c(c1)OCO2	2.0%	/	/	-2.0%	/	/
COc1ccc(C(=O)O/N=C(\N)Cc2ccc(Cl)c(Cl)c2)cc1OC	7.4%	?	-6.4	3.3%	/	-10.0
O=C(Nc1ccc(Cl)cc1)Nc1nnc(CSCc2ccc(Cl)cc2)s1	-5.6%	14.7%	-61.0*	-10.1%	?	9.7
CC(=O)c1ccc(NC(=O)CSc2ccc3nc(-c4ccccc4)cn3n2)cc1	0.3%	/	/	-2.3%	/	/
Cc1c(C(=O)c2ccc(F)cc2)c2ccccn2c1CCc1ccccn1	-24.8%	12.0%	-85.7*	-6.1%	5.7%	10.9
COC(=O)Cn1c(=O)c2cccn2c2ccc(F)cc21	0.4%	/	/	1.6%	/	/

Source: PubChem BioAssay
